The panel holds about 83,000 compounds, 20% with a hit somewhere; the sample as a whole holds those more often.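 The endpoint reported here, percent growth, reads 100 for growth as untreated, 0 for no net growth and -100 for all cells dead.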 A number with no mark means an inactive call. Calls of active or inactive are those of the source. The calls were made as follows: active = growth percent below 10; inactive = the rest.
Assays:
Experiment in all cases: NCI-60 one-dose screen, 48 h (100 = growth as untreated, 0 = no growth, -100 = all killed)
Details in all cases: 10 µM unless noted
SR leukemia = tested on: SR leukemia
RPMI-8226 leukemia = tested on: RPMI-8226 leukemia
OVCAR-8 ovarian = tested on: OVCAR-8 ovarian
OVCAR-5 ovarian = tested on: OVCAR-5 ovarian
OVCAR-4 ovarian = tested on: OVCAR-4 ovarian
SK-OV-3 ovarian = tested on: SK-OV-3 ovarian
IGROV1 ovarian = tested on: IGROV1 ovarian
OVCAR-3 ovarian = tested on: OVCAR-3 ovarian
HS 578T breast = tested on: HS 578T breast
NCI/ADR-RES ovarian = tested on: NCI/ADR-RES ovarian
T-47D breast = tested on: T-47D breast
BT-549 breast = tested on: BT-549 breast
MDA-MB-435 melanoma = tested on: MDA-MB-435 melanoma
SW-620 colon = tested on: SW-620 colon
MCF7 breast = tested on: MCF7 breast
HCT-116 colon = tested on: HCT-116 colon
HCC-2998 colon = tested on: HCC-2998 colon
KM12 colon = tested on: KM12 colon

| SMILES | growth (SR leukemia) | growth (RPMI-8226 leukemia) | growth (OVCAR-8 ovarian) | growth (OVCAR-5 ovarian) | growth (OVCAR-4 ovarian) | growth (SK-OV-3 ovarian) | growth (IGROV1 ovarian) | growth (OVCAR-3 ovarian) | growth (HS 578T breast) | growth (NCI/ADR-RES ovarian) | growth (T-47D breast) | growth (BT-549 breast) | growth (MDA-MB-435 melanoma) | growth (SW-620 colon) | growth (MCF7 breast) | growth (HCT-116 colon) | growth (HCC-2998 colon) | growth (KM12 colon) |
| --- | --- | --- | --- | --- | --- | --- | --- | --- | --- | --- | --- | --- | --- | --- | --- | --- | --- | --- |
| COc1cc(CN(c2ccc(Cl)cc2)C2OC(=O)c3ccccc32)cc(OC)c1OC (stereo unspecified) | 32.1% | 70.9% | 74.8% | 63.5% | 74.7% | 62.7% | 63.9% | 48.8% | 59.6% | 55.9% | 42.3% | 44.8% | -45% (active) | 30.8% | 31.3% | 28% | 73.8% | 31.8% |
| Cc1ccc2[nH]c3nc4cccnc4c(C)c3c2c1 | 2.59% (active) | 69.6% | 88.3% | 59.6% | 87.1% | 88% | 85.8% | 99.8% | 93.2% | 83.2% | 14.2% | 68.6% | 108% | 91.6% | 1.4% (active) | 91.9% | 92.7% | 72.8% |
| COc1ccc(-c2ccc(NC(=O)Nc3ccc(Cl)c(C(F)(F)F)c3)c(C)n2)cc1 | 35.7% | 9.87% (active) | 57.4% | 89.1% | 45.1% | 68.1% | 52.9% | 27.6% | 77% | 49.8% | 21.5% | 66.2% | 71.9% | 67% | 36.7% | 23.7% | 69.2% | 37.4% |
| CCCC(=O)Oc1ccc(/C(=C(\C)c2ccc(Cl)cc2)c2ccc(OCCN(CC)CC)cc2)cc1 | -36.3% (active) | -49.5% (active) | -48.4% (active) | 30.4% | 3.08% (active) | -6.52% (active) | 12.5% | -64.6% (active) | -38.1% (active) | -6.97% (active) | -33.1% (active) | 22.7% | -85.9% (active) | -80.2% (active) | -78.4% (active) | -86.7% (active) | -65.4% (active) | -44.4% (active) |
| C=C1C(=O)O[C@H]2[C@H]1CC/C(COC(=O)c1cccc3ccccc13)=C\CC[C@@]1(C)O[C@@H]21 | -31.4% (active) | -40.5% (active) | -42.8% (active) | -47.9% (active) | -38.9% (active) | 84.3% | -68.5% (active) | -86.5% (active) | 2.83% (active) | -28.4% (active) | -60% (active) | -45.1% (active) | -54.2% (active) | -52.8% (active) | -42.9% (active) | -93.8% (active) | 62.7% | 19.9% |
| Cc1ccc(/C=C2/C(=O)Nc3cc(Cl)c(-c4csc(N)n4)cc32)cc1 | 23.9% | 50% | 82.6% | 102% | 68.7% | 77.7% | 59.7% | 59.8% | 63.7% | 82.9% | 34.9% | 53.4% | -9.13% (active) | 58.6% | 35.8% | 66% | 91.4% | 44.5% |
| N#Cc1c2c(c(N)[nH]c1=O)C(=O)NC2(O)c1ccccc1 (stereo unspecified) | 93.1% | 107% | 106% | 111% | 117% | 103% | 109% | 102% | 111% | 105% | 103% | 105% | 109% | 111% | 99.6% | 104% | 101% | 102% |
| COc1ccc(Cn2cc3c(c2-c2cc(OC)c(OC)c(OC)c2)CCc2c(CO)noc2-3)cc1 | 22.2% | 21.7% | 22.4% | 56.6% | 68.9% | 39.9% | 40.8% | 5.3% (active) | 9.56% (active) | 8.59% (active) | 64.3% | 0.154% (active) | -27.1% (active) | 21.4% | 19.6% | 7.89% (active) | 26.5% | 16.5% |
| COc1cc(-c2nc(N)n(CC(=O)Nc3ccc(/C(C)=N\O)cc3)n2)cc(OC)c1OC | 83% | 94.3% | 74.3% | 114% | 112% | 87.9% | 96.8% | 106% | 82.1% | 105% | 91.2% | 108% | 82% | 95.2% | 89.2% | 101% | 102% | 97.3% |
| O[C@@H]1CCO[C@H](c2ccc3ccccc3c2)C1 | 95.7% | 96.4% | 106% | 110% | 105% | 108% | 107% | 106% | 100% | 106% | 89.4% | 105% | 106% | 105% | 103% | 96.6% | 98.6% | 104% |
| C=C1C(=O)O[C@H]2[C@H]1CC/C(COC(=O)n1ccnc1C)=C\CC[C@@]1(C)O[C@@H]21 | 86.6% | 100% | 91.4% | 101% | 99.3% | 85.4% | 97.7% | 73.7% | 98% | 96.3% | 85% | 97.3% | 99.5% | 85% | 87.8% | 89% | 103% | 103% |
| COc1ccc(CNc2nc3ccccc3c3c(=O)c4ccccc4sc23)cc1OC | 65.3% | 87.3% | 64.8% | 97.2% | 62.1% | 81.9% | 80.6% | 82.6% | 65.8% | 74.3% | 93.5% | 103% | 91.7% | 73.7% | 73.9% | 68.8% | 94% | 79.8% |
| Cc1cccc(CC(=O)c2ccccc2)n1 | 94.4% | 89.4% | 91.8% | 83.8% | 90% | 92.2% | 97% | 105% | 91% | 75.7% | 94.2% | 111% | 99% | 91.3% | 92% | 90.5% | 94.6% | 88.1% |
| COc1ccccc1S(=O)(=O)Nc1ccc2c3c(cc(-c4cnn(C5CC5)c4)nc13)C(=O)N2C | 51.3% | 10% | 70.1% | 72.6% | 62.2% | 55.8% | 59.2% | 69.8% | 55.9% | 59% | 69.9% | 90% | 52.4% | 68.5% | 29.6% | 60% | 75.4% | 56.3% |
| COc1ccccc1S(=O)(=O)Nc1ccc2c3c(cc(-c4ccoc4)nc13)C(=O)N2C | 59.2% | 15.5% | 70.5% | 76.3% | 55.1% | 59.3% | 62% | 74% | 56.2% | 55.1% | 70.1% | 78.7% | 32.8% | 71.3% | 35.5% | 63% | 74.7% | 58.1% |
| Nc1ncc(-c2ccc3ncnc(Nc4ccc(F)c(Cl)c4)c3c2)cn1 | -35.1% (active) | 50% | 61.3% | 80.3% | -17.3% (active) | 65.7% | 1.68% (active) | -57.4% (active) | 34.6% | 59.4% | 26% | 22.5% | 84% | 66.4% | 27.1% | 21% | 83.9% | 66.1% |
| CC(C)[C@@H]1NC(=O)[C@]2(C)CSC(=N2)c2ccnc(c2)CNC(=O)C[C@@H](/C=C/CCS)OC1=O | 7.26% (active) | -18.5% (active) | -3.79% (active) | 18.2% | 27.3% | -7.53% (active) | 0.54% (active) | -6.18% (active) | 9.92% (active) | 29.8% | -24.6% (active) | 42.7% | 5.07% (active) | 4.68% (active) | 16.1% | -39.2% (active) | -66.5% (active) | 6.09% (active) |

Reference: PubChem BioAssay (NCI)
